Screening results as filed in PubChem BioAssay.
Rows were chosen to be rich in hits. Some 3.4% of all compounds tested hit in one or more screens of this group.
MEKK2mut PB1 HTS: signal of MEK5 binding to mutant human MEKK2 PB1 domain; AID 1530; percent response, % at 10 µM; bead flow cytometry, Alexa488-MEK5 binding to MEKK2 mutant; 290,000 tested, 0.35% active; in the data active = percent response above about 24%, passing the limit was not always enough
NTR1 agonist: agonists of human neurotensin receptor NTR1; P30989; NTR1-U2OS beta-arrestin-GFP spot imaging, agonist mode; activation, % at 20 µM; 330,000 tested, 0.17% active;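 active = activation at or above 40% of the spot to cytoplasm intensity ratio, with at least 20 cells analyzed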;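 note: 0% = DMSO without peptide and 100% = 100 nM NTR1 peptide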
Target sequence (P30989 whole entry, looked up): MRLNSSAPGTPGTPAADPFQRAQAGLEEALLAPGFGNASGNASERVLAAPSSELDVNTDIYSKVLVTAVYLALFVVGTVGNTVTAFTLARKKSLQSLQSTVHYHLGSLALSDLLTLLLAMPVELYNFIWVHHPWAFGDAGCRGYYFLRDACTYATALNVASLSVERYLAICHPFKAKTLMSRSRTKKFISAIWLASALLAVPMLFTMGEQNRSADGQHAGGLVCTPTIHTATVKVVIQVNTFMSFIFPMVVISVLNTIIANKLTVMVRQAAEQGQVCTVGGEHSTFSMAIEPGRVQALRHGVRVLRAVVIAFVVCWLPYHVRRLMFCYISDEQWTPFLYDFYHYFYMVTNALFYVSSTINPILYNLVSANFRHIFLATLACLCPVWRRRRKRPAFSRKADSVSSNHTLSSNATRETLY
MEKK2 WT-MEK5: raises or lowers MEK5 binding to wildtype human MEKK2 PB1 domain. bead flow cytometry, Alexa488-MEK5 binding to MEKK2 WT; actives lie on both sides. binding response (% of control), % at 10 µM. AID 1531. 290,000 tested, 1.1% active. Q9Y2U5; in the data active = binding response below about 67% or above about 130%
TMEM16A act: activators or potentiators of mouse TMEM16A chloride channel | Q8BHY3 | HEK293 TMEM16A/YFP-H148Q/I152L, iodide quench fluorescence; hits give low values | B-score at 10 µM | 340,000 tested, 0.3% active | AID 623877;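 active = fluorescence-ratio B-score plate-corrected deviation score at least 3 library SD below zero, with starting fluorescence score within 5 deviations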;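 note: channel opened by trigger with iodide after compound preincubation; score built on the fluorescence ratio of max minus min over baseline; more negative score means more quench and so TMEM16A activation or potentiation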
TMEM16A inh: blocks the mouse calcium-activated chloride channel TMEM16A | 310,000 tested, 1.2% active | Q8BHY3 | HEK293 TMEM16A/YFP iodide influx fluorescence, ionomycin | normalized B-score (activity score, 25-100; higher = stronger inhibition) at 10 µM;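 active = ratio plate-corrected score three or more library SD toward inhibition, starting fluorescence score within five deviations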;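 note: score derived from kinetic fluorescence span divided by baseline fluorescence per well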
MEKK3 PB1 HTS: modulators (inhibitors or enhancers) of MEK5 binding to human MEKK3 PB1 domain. bead-based flow cytometry, Alexa488-MEK5 binding to MEKK3; actives lie on both sides; 0 = blocked by unlabeled MEK5, 100 = vehicle. binding response (% of control), % at 10 µM. 290,000 tested, 1.4% active. AID 1529;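 active = binding response more than 3 SD above or below the average of its plate-row segment, actives on both sides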;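 note: Alexa488 bead fluorescence after subtracting the streptavidin-only scavenger bead signal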
MEKK2wt confirm: raises or lowers MEK5 binding to wildtype human MEKK2, retest; shares compounds with MEKK3 PB1 HTS; bead flow cytometry, Alexa488-MEK5 binding to MEKK2 WT; actives lie on both sides; binding response (% of control), % at 10 µM; 5,900 tested, 2.4% active; AID 1892; in the data active = binding response below about 16% or above about 210%; inactive = in between
MEKK2mut-MEK5: signal of MEK5 binding to mutant human MEKK2, retest. percent response, % at 10 µM. bead flow cytometry, Alexa488-MEK5 binding to MEKK2 mutant. 5,900 tested, 2% active. shares compounds with MEKK3 PB1 HTS. AID 1893; in the data active = percent response mostly above about 71%, no sharp cut-off; inactive = mostly below about 38%;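 note: higher means compound restores mutant binding toward wildtype level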
MEKK3-MEK5 inh: MEKK3-MEK5 PB1 inhibition, single concentration confirmation | shares compounds with MEKK3 PB1 HTS | bead flow cytometry, Alexa488-MEK5 binding to MEKK3; hits give low values | binding response (% of control), % at 10 µM | 5,900 tested, 1.8% active | AID 1894;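 active = binding response below 72% of control, or above a set upper limit, though filed actives all read lower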;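 note: 100% = DMSO only wells and 0% = binding blocked by excess unlabeled MEK5; lower values mean stronger disruption of MEK5 binding to MEKK3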
* = called active by the depositor; i = inactive; / = not tested or not shown; [ ] = dose if it differs, or a comment.

SMILES	MEKK2mut PB1 HTS	NTR1 agonist	MEKK2 WT-MEK5	TMEM16A act	TMEM16A inh	MEKK3 PB1 HTS	MEKK2wt confirm	MEKK2mut-MEK5	MEKK3-MEK5 inh
CCCCn1c(SCC(=O)c2cc(OC)ccc2OC)nc2cc(S(N)(=O)=O)ccc21	2	-3	103	i	i	101	/	/	/
CN(C)S(=O)(=O)c1cccc(COC(=O)c2cnccn2)c1	9	-2	103	i	i	102	/	/	/
C#CCOCCOCCOCCNc1nc(N2CCN(C(=O)[C@H](CCC(=O)O)n3cc(C(N)CO)nn3)CC2)nc(N2CCN(C(=O)[C@H](Cc3cc4ccccc4[nH]3)n3cc(C(N)[C@H](C)CC)nn3)CC2)n1 (some centres undefined)	27	-1	156*	i	i	103	275*	110*	114
Cc1c(C=O)c2ccccc2n1CC(=O)NC(C)c1ccccc1 (centres undefined)	-1	0	95	i	i	96	/	/	/
Cc1ccccc1N1CC(C(=O)N2CCCCCC2)CC1=O (centres undefined)	/	0	/	i	i	/	/	/	/
O=C(CNC(=O)C1COc2ccccc2O1)Nc1cc(Cl)ccc1Cl (centres undefined)	/	0	/	i	/	/	/	/	/
CCOC(=O)c1c(C)[nH]c(C)c1S(=O)(=O)NC(C)Cc1ccco1 (centres undefined)	2	0	105	i	i	104	/	/	/
CCCOc1ccc(C(=O)NCC(c2ccco2)N(C)C)cc1OC (centres undefined)	6	-1	106	i	i	98	/	/	/
C=CCn1c(-c2ccc(S(=O)(=O)N3CCOCC3)cc2)csc1=Nc1ccccc1	11	1	101	i	i	100	/	/	/
O=C(CSc1nccn1-c1cccc(Cl)c1)NO	0	-1	99	i	i	100	/	/	/
N#Cc1cccc(NC(=O)Cn2c3[n+](c4ccc(C(F)(F)F)cc42)CCCCC3)c1	0	-1	117	i	i	69*[inhibitor]	111	6	98
COc1ccc(NC(=O)Cc2c(SC)c3ccccc3n2Cc2ccccc2)cc1	1	0	109	i	i	160*	98	-3	100
CCC1SC2=NC(C)=C(C(=O)OCCOC)C(/C=C/c3ccccc3OC)N2C1=O (centres undefined)	5	-2	116	i	i	124*	95	-6	100
CCCC1O[C@@H]2C[C@H]3[C@@H]4CCC5=CC(=O)C=C[C@]5(C)[C@H]4[C@@H](O)C[C@]3(C)[C@]2(C(=O)CO)O1 (some centres undefined)	2	3	103	i	i	70*[inhibitor]	103	0	103
COc1cc(O)c(C(CC(=O)N2CCCC2)c2ccc3c(c2)OCO3)c(OC)c1 (centres undefined)	-13	-6	94	i	i	96	/	/	/
CCOc1cc(/C=N/N=C(N)N)ccc1OCc1ccc(Cl)cc1	6	/	149*	i	i	104	202	63	109
CC(=O)c1ccc(-c2ccccc2OC(F)(F)F)o1	-22	0	61	i	i	49*[inhibitor]	100	-9	98
COc1ccc(CCC(=O)Nc2ccc(N3CCOCC3)c(S(=O)(=O)Nc3ccc(OC)cc3)c2)cc1	/	/	/	i	/	/	/	/	/
COc1ccc(N2C(=O)CC(Sc3ccccc3C(=O)O)C2=O)c([N+](=O)[O-])c1 (centres undefined)	-2	4	107	i	i	107	/	/	/
COc1ccc(CNc2nc(-c3cccnc3)nn2C(C)=O)cc1	-42	0	7.0*[inhibitor]	i	i	5.0*[inhibitor]	107	2	106
CCOc1cc(C2C(C#N)=C(N)OC(C)=C2C(C)=O)c(Br)c(Br)c1OC(C)C (centres undefined)	0	19	94	i	i	68*[inhibitor]	96	-4	100
O=C(/C=C/c1ccc(Cl)c([N+](=O)[O-])c1)Nc1ccc(N2CCCC2)cc1	0	-2	103	i	i	100	/	/	/
c1ccc(-c2cc3c(nn2)CCc2nonc2-3)cc1	-23	0	80	i	i	72*[inhibitor]	93	-6	88
CCCN1C(=O)/C(=C\C=C2\N(CC)c3ccccc3C2(C)C)SC1=S	174*	/	186*	i	/	66	82	-14	90
C/C(=C\c1ccccc1)CN1CCC(C(=O)N2CCCCC2)CC1	3	0	109	i	i	138*	104	4	102
SMILES	MEKK2mut PB1 HTS	NTR1 agonist	MEKK2 WT-MEK5	TMEM16A act	TMEM16A inh	MEKK3 PB1 HTS	MEKK2wt confirm	MEKK2mut-MEK5	MEKK3-MEK5 inh
O=C(NC1CCCC1)c1ccc(S(=O)(=O)N2CCOCC2)cc1	8	-2	123	i	i	131*	152	33	106
O=C(O)C1CCCCC1C(=O)Nc1ccc(Cl)cc1Cl (centres undefined)	4	0	103	i	i	107	/	/	/
CCn1c(CNC(=O)c2ccccc2F)nnc1SCC(=O)NC1CCCCC1	-6	-1	94	i	i	96	/	/	/
Cc1ccc(-n2cc(CNCCCn3ccnc3C)c(-c3ccc(F)cc3)n2)cc1	178*	4	306*	i	i	115	204	77*	116
Cc1ccc(C)c(CN2CCC(CNC(=O)CCc3nnc4ccc(N5CCC(C)CC5)nn34)CC2)c1	9	2	126	i	i	104	/	/	/
N=C1S/C(=C\c2ccccc2)C(=O)N1c1ccc(F)cc1	1	1	111	i	i	138*	99	-5	97
Cc1ccc2c(c1)N(C(=O)CCC(=O)NCCCN1CCC(Cc3ccccc3)CC1)CCO2	25*	1	142*	i	i	103	159	39	112
COc1cc2nc(=S)n3[nH]c(CCn4c(C)nc5ccccc54)nc3c2cc1OC	6	1	106	i	i	104	/	/	/
COc1ccc(C2c3ccc4ccccc4c3Oc3ncn(CCN(C)C)c(=N)c32)cc1 (centres undefined)	29*	20	157*	i	i	106	124	15	105
O=C(NCC(=O)N1CCC2(CC1)NCCc1[nH]cnc12)c1ccc(F)cc1	7	0	103	i	i	101	/	/	/
COc1ccc2nc(C(F)(F)Cl)c(C#N)c(N)c2c1	2	1	104	i	i	105	/	/	/
O=Nc1c(O)[nH]c2c(F)cccc12	-3	1	96	i	i	96	/	/	/
